# Sampled rows, rich in hits. Any-hit rate of the full collection: about 3.2%.
# MEKK2 mut-MEK5: signal of MEK5 binding to mutant human MEKK2 PB1 domain | bead flow cytometry, Alexa488-MEK5 binding to MEKK2 mutant | percent response, % at 10 µM | 290,000 tested, 0.35% active; in the data active = percent response above about 24%, passing the limit was not always enough
# NRP1-CendR mod: modulators of CendR peptide binding to human neuropilin-1; O14786; FAM-RPARPAR peptide binding to NRP-1, fluorescence polarization; 360,000 tested, 0.85% active; inhibition, % at 25 µM; AID 602438;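 active = inhibition or corrected inhibition above about 18%, plus a signal ratio from 0.5 to 1.5, limit read from the data, passing the limit was not always enough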
# MEKK3 PB1 HTS: raises or lowers MEK5 binding to the human MEKK3 PB1 domain. Q99759. bead-based flow cytometry, Alexa488-MEK5 binding to MEKK3; actives lie on both sides; 0 = blocked by unlabeled MEK5, 100 = vehicle. binding response (% of control), % at 10 µM. 290,000 tested, 1.4% active. AID 1529;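 active = binding response more than 3 SD above or below the average of its plate-row segment, actives on both sides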;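 note: Alexa488 bead fluorescence after subtracting the streptavidin-only scavenger bead signal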
# MEKK2wt PB1 HTS: raises or lowers MEK5 binding to wildtype human MEKK2 PB1 domain | Q9Y2U5 | bead flow cytometry, Alexa488-MEK5 binding to MEKK2 WT; actives lie on both sides | binding response (% of control), % at 10 µM | 290,000 tested, 1.1% active | AID 1531; in the data active = binding response below about 67% or above about 130%
# SKN-1 block: inhibitors of C. elegans SKN-1; inhibition, % at 21.8 µM; 360,000 tested, 0.49% active; AID 624304; C. elegans VP596 Pgst-4::GFP/RFP ratio, acrylamide-induced, 24 h;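 active = interference check ratio from 0.5 to 1.5 plus GFP to RFP signal ratio inhibition reaching or exceeding a fixed threshold, cut at about 30% in these data, passing the limit was not always enough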
# MEKK2wt confirm: raises or lowers MEK5 binding to wildtype human MEKK2, retest; shares compounds with MEKK3 PB1 HTS; bead flow cytometry, Alexa488-MEK5 binding to MEKK2 WT; actives lie on both sides; 5,900 tested, 2.4% active; binding response (% of control), % at 10 µM; AID 1892; in the data active = binding response below about 16% or above about 210%; inactive = in between
# MEKK2mut confirm: signal of MEK5 binding to mutant human MEKK2, retest; percent response, % at 10 µM; bead flow cytometry, Alexa488-MEK5 binding to MEKK2 mutant; 5,900 tested, 2% active; shares compounds with MEKK3 PB1 HTS; in the data active = percent response mostly above about 71%, no sharp cut-off; inactive = mostly below about 38%;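 note: higher means compound restores mutant binding toward wildtype level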
# MEKK3 confirm: MEKK3-MEK5 PB1 inhibition, single concentration confirmation; shares compounds with MEKK3 PB1 HTS; bead flow cytometry, Alexa488-MEK5 binding to MEKK3; hits give low values; binding response (% of control), % at 10 µM; 5,900 tested, 1.8% active; AID 1894;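 active = binding response below 72% of control, or above a set upper limit, though filed actives all read lower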;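 note: 100% = DMSO only wells and 0% = binding blocked by excess unlabeled MEK5; lower values mean stronger disruption of MEK5 binding to MEKK3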
# Active calls of the source: *; · = no result given; ! = not confirmed by another sample; [ ] = remark or other dose.
SMILES,MEKK2 mut-MEK5,NRP1-CendR mod,MEKK3 PB1 HTS,MEKK2wt PB1 HTS,SKN-1 block,MEKK2wt confirm,MEKK2mut confirm,MEKK3 confirm
COC(=O)C1=CO[C@H](C)[C@H]2CN3CC[C@@]4(C(=O)Nc5ccccc54)[C@@H]3C[C@H]12,3.0,4.1,103.0,102.0,5.8,·,·,·
Cc1[nH]c2ccc(O)cc2c1CCN,·,-19.6,·,·,2.4,·,·,·
NCCCN1CCN(c2ccccc2)CC1,28.0,-9.5,98.0,152.0*,3.5,133.0,25.0,101.0
CSc1ccc(C(=O)C2CCCN(Cc3cccnc3)C2)cc1 (configuration not stated),1.0,3.9,102.0,98.0,0.2,·,·,·
CN1C(=O)/C(=C\c2ccc(N3CCCCCC3)cc2)C(=O)NC1=S,-12.0,-53.6,96.0,94.0,31.5,·,·,·
CS(=O)(=O)N1Cc2ccccc2-n2nncc2C1,·,-2.5,·,·,1.2,·,·,·
COc1cccc(C2CC3C(=O)C=CC2N3Cc2ccccc2)c1 (configuration not stated),1.0,0.8,157.0*,105.0,-6.5,98.0,-9.0,99.0
CCCCCCC(=O)N/N=C/c1c(O)n(CCCC)c(=S)[nH]c1=O,4.0,-6.2,106.0,104.0,-5.0,·,·,·
CN1CCN(Cc2nc3ccccc3c(=O)[nH]2)CC1,8.0,-15.7,103.0,102.0,8.8,·,·,·
Cc1cc(C=C2C(=O)N(C)C(=S)N(C)C2=O)c(C)n1C1CCCCC1,-21.0,-92.8,95.0,72.0*[inhibitor],8.6,82.0,-9.0,99.0
CC1(C)CC2CCC(O)C2C(CCO)N1 (configuration not stated),·,7.6,·,·,1.5,·,·,·
CC(N)Cc1c[nH]c2ccc(OCc3cccs3)cc12 (configuration not stated),11.0,-2.6,119.0,140.0*,19.9,108.0,7.0,104.0
O=C1NC(=O)N(Cc2ccccc2)C(=O)/C1=C/N1CCCc2ccccc21,0.0,-5.2,140.0*,107.0,0.0,89.0,2.0,94.0
CCCCCCCSc1cc(OC)c(CCN(C)C)cc1OC,28.0*,2.3,104.0,147.0*,3.0,155.0,21.0,100.0
Cc1ccccc1NC(=O)NCCN1CC1,23.0,7.5,95.0,144.0*,15.3,159.0,22.0,100.0
CC[C@@H](CO)NC(=O)[C@@H]1C=C2c3cccc4c3c(cn4C)C[C@H]2N(C)C1,7.0,40.9*,66.0*![inhibitor],38.0*![inhibitor],17.7,109.0,7.0,104.0
CCOS(C)(=O)=O,·,2.1,·,·,11.2,·,·,·
CCOC(=O)[C@]12Cc3cc(Cl)ccc3[C@H]1N(C1CCCCC1)C(=O)c1cc(OC)ccc12,·,-2.3,·,·,11.2,·,·,·
COc1ccc(N2CCN(CCCN)CC2)cc1,23.0,-2.9,104.0,152.0*,18.6,162.0,34.0,108.0
Brc1ccc2[nH]cc(C=NN3CCCCCC3)c2c1,·,-3.3,·,·,0.2,·,·,·
Nc1c(C(=O)NCc2ccco2)c2nc3ccccc3nc2n1CCN1CCCCC1,29.0*,-75.3,122.0*,146.0*,25.3,139.0,16.0,105.0

# Assay outcomes deposited in PubChem BioAssay by several laboratories.
